Only some compounds are listed: those with a hit (about 8.1% of all), similar ones and a draw of the others.
SW480 rerep: inducers of DNA re-replication in SW480 colon cancer cells; SW480 DNA re-replication, Hoechst DNA content imaging, 48 h; Potency, µM (series often up to 46.1 µM), inactives show at the highest dose re-replication activation, actives largely listed as activators; hit rate 1.8% among 340,000; AID 624297; further: % of control where 0% means no effect; nearly all actives have a fitted effect of over 55% in size
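Cells (250 per well) received 23 nL compound or DMSO by pin tool and were kept 48 hr at 37 C, 5% CO2. Nuclei were then stained with Hoechst for 40 min and scanned for DNA content.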
KB-V1 cytotox: KB-V1 MDR subline cytotoxicity; KB-V1 MDR cells viability, CellTiter-Glo, 72 h; Potency, µM (highest dose often 46.1 µM), actives largely listed as cytotoxic; hit rate 3.4% among 400,000; AID 1347076; further: on the % scale 0 is the no-effect control and ±100 the full control effect; nearly all actives have a fitted effect of over 60% in size
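KB-V1 cells (P-gp-expressing MDR subline of KB-3-1) in phenol-red-free DMEM with 10% FBS were exposed to library compounds over a concentration series for 72 h at 37 degrees C. Viability read by CellTiter-Glo luminescence; concentration-effect curves fitted after normalization.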
KB-3-1 tox: KB-3-1 parental cell cytotoxicity; KB-3-1 viability, CellTiter-Glo ATP luminescence, 72 h; Potency, µM (doses to about 46.1 µM), actives largely listed as cytotoxic; hit rate 1.4% among 400,000; further: on the % scale 0 is the no-effect control and ±100 the full control effect; nearly all actives have a fitted effect of over 60% in size
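Cytotoxicity in the drug-sensitive parental line KB-3-1 was scored as loss of CellTiter-Glo luminescence following 72 h incubation with compound. Values come from curve fitting of normalized concentration-response data.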
MCF10A rerep: inducers of DNA re-replication in MCF 10A breast cells; MCF 10A DNA re-replication, Hoechst nuclear intensity, 48 h; Potency, µM (highest dose often 46.1 µM), for inactives: at the highest dose activity, positive = re-replication, actives largely listed as activators; hit rate 2.9% among 350,000; AID 624296; further: % of control where 0% means no effect; nearly all actives have a fitted effect of over 50% in size
ELG1 repair inh: ELG1-dependent DNA repair inhibition; HEK293T ELG1-luciferase reporter, luminescence, 16 h; DNA damage induced by 5-fluorouridine; Potency, µM (top dose mostly 46.1 µM), for inactives: top-dose activity change, negative = inhibition, most hits filed as inhibitors; hit rate 2.3% among 330,000; AID 504467; further: on the % scale 0 is the no-effect control and ±100 the full control effect; nearly all actives have a fitted effect of over 55% in size
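Quantitative HTS, concentration-response format. 2,000 cells/well co-treated with 5-fluorouridine and compound, 16 hr in 5% CO2 at 37 °C; ONE-Glo luminescence read after 30 min.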
Starred values were filed as active, the others as inactive; i = inactive; ? = inconclusive; . = not tested or not shown; [ ] = another dose, or the depositor's remark. The call rests on the fitted dose curve; in most records, active means well fitted curve in the direction sought with a large enough effect; inconclusive means small, poorly fitted or top-dose-only effect, or another doubt; inactive means no such curve, though single readings can be large; an effect the other way counts as inactive or inconclusive. Potency means the concentration at half of the fitted maximal effect.

SMILES | SW480 rerep | KB-V1 cytotox | KB-3-1 tox | MCF10A rerep | ELG1 repair inh
C1=C(c2c[nH]c3ccccc23)CCNC1 | . | . | . | . | -7%
CC1(C)OC(c2ccccc2)=C/C(=C/C=C2C(=O)NC(=O)NC2=O)O1 | 18µM* | i | ? | 18µM* | ?
Cc1nnc(NC(=O)c2cccn(Cc3ccccc3F)c2=O)s1 | . | i | i | . | .
CC(C)COP(=O)(OCC(C)C)C(Nc1ccccc1)c1ccccc1 (configuration not stated) | -75% | ? | i | ? | ?
CCOC(=O)Cn1c(-c2ccccc2)ccc(C#N)c1=O | ? | i | i | -18% | -8%
CCOC(=O)c1cnc(N2CC2)nc1N | ? | 5.8µM* | ? | ? | .
CSCCC(c1nnnn1C1CCCC1)N1CCC(n2c(=O)[nH]c3ccccc32)CC1 (configuration not stated) | . | 23µM* | i | . | .
CCN(CC)C(=O)c1ccc2c(c1)C1C(Cl)C(Sc3ccccc3[N+](=O)[O-])CC1C(C(=O)O)N2 (configuration not stated) | -1% | i | 2.6µM* | 1% | -27%
CCOC(=O)[C@]12Cc3ccccc3[C@H]1N(CCC(=O)OC)C(=O)c1cc(OC)ccc12 | . | 9.2µM* | ? | . | .
C[N+]12CCC(CC1)C(OC(=O)C(O)(c1ccccc1)c1ccccc1)C2 (configuration not stated) | 0% | i | i | 8% | -4%
COc1cc2c(c(OC)c1OC)-c1ccc(O)cc1[C@@H](NC(C)=O)CC2 | ? | i | 0.016µM* | ? | ?
O=C(c1ccc(Cl)cc1)C1CCCN(Cc2ccc3ncccc3c2)C1 (configuration not stated) | -2% | 4.1µM* | ? | ? | ?
Cc1ccc2c(c1)[C@H]1[C@H](CO2)[C@H](c2ccccc2)[C@]2(C)C(=O)N(CC3CCCO3)CC(=O)N12 (some centres not stated) | ? | i | i | -4% | ?
O=c1[nH]c(=S)[nH]c(O)c1N=Nc1cc(S(=O)(=O)Nc2ccc(Cl)cc2)ccc1Cl | 0% | i | i | -1% | 6%
NCC(=O)c1cccc([N+](=O)[O-])c1 | . | i | i | . | .
O=[N+]([O-])c1ccc(N2CCOCC2)c2cccnc12 | -5% | i | i | 4% | -7%
CN1C(=O)C(C2c3ccccc3C(=O)N2Cc2ccccc2)C(=O)N(C)C1=O (configuration not stated) | 1% | i | i | -13% | 8%
COC(=O)C1C(=O)C=C(Nc2ccc(F)cc2F)CC1c1ccccc1 (configuration not stated) | -5% | i | i | -4% | ?
Cc1cc(C)cc(N2C(=O)NC(=O)/C(=C/c3cccn3-c3ccc(Cl)cc3)C2=O)c1 | 9% | i | i | 16µM* | ?
CCC(C)C1O[C@]2(C=CC1C)CC1CC(C/C=C(\C)[C@H](OC3CC(OC)C(O[C@H]4CC(OC)[C@@H](O)C(C)O4)C(C)O3)[C@@H](C)/C=C/C=C3\COC4C(O)C(C)=C[C@H](C(=O)O1)[C@@]34O)O2 (some centres not stated) | 6% | . | . | ? | .
O=C(CSc1nnc(NC(=O)c2cccc(F)c2)s1)NCc1ccco1 | 22% | i | i | 0% | ?
N#Cc1ccccc1Cn1cc(C(=O)c2ccccc2F)c2ccccc21 | 8% | 2.3µM* | i | 18% | ?
CC(C)OCCCNC(=O)c1c(N)n(Cc2cccs2)c2nc3ccccc3nc12 | 3.7µM* | ? | ? | 1.8µM* | 16µM*
CCC(=NCc1ccc2c(c1)OCO2)c1c(O)n(C2CCCCC2)c(=O)[nH]c1=O | 8% | ? | ? | ? | 21µM*
O=C(CN1CCCC1)c1ccccc1 | . | i | i | . | .
SMILES | SW480 rerep | KB-V1 cytotox | KB-3-1 tox | MCF10A rerep | ELG1 repair inh
COC(=O)[C@@H]1[C@@H]2C[C@H]3c4[nH]c5cc(OC)ccc5c4CCN3C[C@@H]2C[C@H](OC(=O)/C=C\c2cc(OC)c(OC)c(OC)c2)[C@H]1OC | 10%[20.6 µM] | . | . | 11%[20.6 µM] | .
CC(=O)Nc1ccccc1C(=O)OCc1cccc(F)c1 | -5% | i | i | 10% | ?
CCCCn1c(=O)c(C(=O)Nc2ccccn2)c(O)c2ccccc21 | -43% | i | 10µM* | 6% | 1%
CCC(C)NC(=O)c1c(N)n(CCCOC)c2nc3ccccc3nc12 (configuration not stated) | 7.3µM* | 8.2µM* | i | 4.1µM* | 16µM*
CC(C)(C)OC(=O)N(CCc1ccccc1)Cc1ccc(OCc2cccc(NC(=O)c3ccccc3)c2)cc1 | ? | i | i | -5% | .
CC1CCOC(=O)C=CC=CC(=O)OC2CC3OC4C5OC5(C)C(O)CC4(COC(=O)C1O)C2(C)C31CO1 (configuration not stated) | ? | 5.8µM* | 0.21µM* | 0.23µM* | .
COc1cc(/C=C2\C(=O)NC(=O)N(c3ccccc3)C2=O)cc(OC)c1OC | -1% | i | i | -6% | -1%
CCCc1cc(=O)oc2c3c(cc(OCC(=O)N4CCC[C@H]4C(=O)O)c12)OC(C)(C)CC3 | -4% | i | i | -26% | ?
CN1/C(=C\C=Nc2ccccc2)C(C)(C)c2ccccc21 | -2% | i | i | 16% | -2%
CC(C)(O)[C@H]1O[C@H]2CC[C@@]3(C)[C@@](O)(CC[C@H]4Cc5c([nH]c6ccccc56)[C@@]43C)C2=CC1=O | 0.73µM* | i | i | ? | -7%
CC(C)CCn1c(N)c(C(=O)NCc2cccs2)c2nc3ccccc3nc21 | 5.8µM* | i | i | 1.5µM* | 6.5µM*
CCOc1cc2c(cc1OCC)-n1cccc1C(c1ccc(C(C)C)cc1)NC2 (configuration not stated) | ? | ? | ? | 18µM* | ?
Cc1ccccc1-n1c(O)c(C=Nc2ccc(N(C)C)cc2)c(=O)[nH]c1=O | ? | 2.3µM* | i | 15% | 18%
CC(N)Cc1cn(Cc2ccccc2)c2ccccc12 (configuration not stated) | ? | ? | 23µM* | ? | 4%
Cc1cc(=O)oc2cc(OCC(=O)N3CCN(C(C)c4ccccc4)CC3)c(Cl)cc12 (configuration not stated) | -3% | i | i | 16% | 21µM*
CCOC(=O)c1c(N)n(CCCOC(=O)c2ccco2)c2nc3ccccc3nc12 | ? | ? | 12µM* | ? | ?
CCc1ccc(-c2nn(Cc3ccccc3)cc2C=O)cc1 | 4.6µM* | i | i | 0% | ?
O=C1NC(=O)C(=Cc2cn(CCOc3ccc4c(c3)OCO4)c3ccccc23)C(=O)N1 | ? | ? | 21µM* | ? | ?
CC12CCC3C(CC=C4CC(O)CCC43C)C1C/C(=C\c1cccc(F)c1)C2=O (configuration not stated) | 5% | i | i | 5.8µM* | 8%
O=P(O)(O)C(Cl)(Cl)P(=O)(O)O | 2% | . | . | 2% | .
CCOCCSc1nc2c(c(-c3cccs3)c1C#N)CC/C2=C/c1cccs1 | ? | i | i | ? | -16%

From PubChem BioAssay
